This excerpt belongs to a sample that is enriched for hits.
VCAM1 pot: TNF alpha stimulated VCAM1 expression potentiation; HUVEC TNFa-stimulated VCAM-1 immunofluorescence, high-content imaging; scaled per plate to unstimulated/TNFa-only wells; activation, % at 2 µM; 93,000 tested, 0.19% active;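 active = activation above the screen mean plus 3 SD, with well images confirming the hit on visual review, cut at about 28% in these data, passing the limit was not always enough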;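 also: signal is the number of cytoplasmic VCAM-1 stained grains per positive cell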
VCAM1 pot confirm: potentiators of TNFa-induced VCAM1 expression, confirmation, imaging, HUVEC, triplicate retest; shares compounds with VCAM1 pot; HUVEC TNFa-stimulated VCAM-1 immunofluorescence imaging; activation, % at 2 µM; 230 tested, under 10 active; AID 1034;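 active = activation above 30% in triplicate retests at 2 µM, then confirmed by visual review of the well images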
Numbers stand for hits; - = inactive.

SMILES	VCAM1 pot	others
O=c1[nH]c(=S)n(CCC2=CCCCC2)c(O)c1C=NCCCn1ccnc1	-
CCNc1ccc(P(=S)(N(C)C)N(C)C)cc1	-
CCC(=O)c1cc(F)c(N2CCN(CC)CC2)cc1C	-
Cc1ccccc1-n1c(C)nc2sccc2c1=O	-
CCOc1cccc(OCC)c2c(C)[n+](CC3CCCO3)c(C)c1-2 (centres undefined)	32.0	VCAM1 pot confirm=-
O=P(/C(=N/O)N1CCOCC1)(N1CCOCC1)N1CCOCC1	-
CCC(=O)OC1(c2cccc(C)c2)CC(C)N(C)CC1C (centres undefined)	-
CCCC12CN3CN(C1)CC(CCC)(C3)C2O (centres undefined)	32.6	VCAM1 pot confirm=-
Cn1c(=O)cc(OCC(=O)N2CCN(Cc3ccc4c(c3)OCO4)CC2)c2ccccc21	-
CC(=NCCN1CCCCC1)c1c(O)[nH]c(=O)[nH]c1=O	-

Screening results from PubChem BioAssay.
